Drawing on the supplement of paper PMC6411743, this text covers NP40-soluble protein abundance for 15 targets.

Compound in this assay: Nc1ncnc2c1ncn2[C@@H]1O[C@H](COP(=O)(O)OP(=O)(O)OP(=O)(O)O)[C@@H](O)[C@H]1O [adenosine triphosphate]
As to the kind of experiment: NP40-soluble protein abundance relative to vehicle (solubility fold change) (ratio); higher = more soluble protein in presence of ATP. A digest of the protocol: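 Across three independent experiments, values are fold changes against the detergent-processed vehicle for each replicate, based on vsn-normalised intensities. The samples were Jurkat crude lysate treated with eight concentrations (0.1 to 10 mM) for 10 min at room temperature and then 3 min at 37 °C. Lysate was solubilised with 0.8% NP40 and benzonase, ultracentrifuged, and the supernatant analysed by TMT-labelled LC-MS/MS.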

± gives the standard deviation of the averaged measurements. The full data set covers some 6,500 targets. This sample favours those with the largest changes.

Chain of UniProt Q8N8D1 (Q8N8D1 whole entry): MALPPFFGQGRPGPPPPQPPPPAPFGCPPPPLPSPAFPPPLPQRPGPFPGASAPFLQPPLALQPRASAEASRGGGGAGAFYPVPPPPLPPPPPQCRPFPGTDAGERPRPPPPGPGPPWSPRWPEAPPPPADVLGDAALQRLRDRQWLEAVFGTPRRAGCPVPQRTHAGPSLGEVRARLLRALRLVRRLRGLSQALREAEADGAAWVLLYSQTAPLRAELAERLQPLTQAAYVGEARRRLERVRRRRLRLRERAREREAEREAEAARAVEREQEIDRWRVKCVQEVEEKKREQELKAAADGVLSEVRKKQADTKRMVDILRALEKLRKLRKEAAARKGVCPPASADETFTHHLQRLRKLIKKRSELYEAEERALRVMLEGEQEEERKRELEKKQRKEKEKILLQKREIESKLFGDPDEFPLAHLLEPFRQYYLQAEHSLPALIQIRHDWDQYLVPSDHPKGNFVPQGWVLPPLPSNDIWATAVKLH
Chain of UniProt Q14011 (Q14011 whole entry): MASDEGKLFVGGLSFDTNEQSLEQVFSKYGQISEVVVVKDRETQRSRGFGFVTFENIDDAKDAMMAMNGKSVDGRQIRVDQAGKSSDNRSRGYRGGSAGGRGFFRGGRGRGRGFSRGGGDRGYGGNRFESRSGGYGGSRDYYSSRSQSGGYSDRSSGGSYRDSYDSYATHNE
Chain of UniProt Q8IUD2 (Q8IUD2 whole entry, one chain of several): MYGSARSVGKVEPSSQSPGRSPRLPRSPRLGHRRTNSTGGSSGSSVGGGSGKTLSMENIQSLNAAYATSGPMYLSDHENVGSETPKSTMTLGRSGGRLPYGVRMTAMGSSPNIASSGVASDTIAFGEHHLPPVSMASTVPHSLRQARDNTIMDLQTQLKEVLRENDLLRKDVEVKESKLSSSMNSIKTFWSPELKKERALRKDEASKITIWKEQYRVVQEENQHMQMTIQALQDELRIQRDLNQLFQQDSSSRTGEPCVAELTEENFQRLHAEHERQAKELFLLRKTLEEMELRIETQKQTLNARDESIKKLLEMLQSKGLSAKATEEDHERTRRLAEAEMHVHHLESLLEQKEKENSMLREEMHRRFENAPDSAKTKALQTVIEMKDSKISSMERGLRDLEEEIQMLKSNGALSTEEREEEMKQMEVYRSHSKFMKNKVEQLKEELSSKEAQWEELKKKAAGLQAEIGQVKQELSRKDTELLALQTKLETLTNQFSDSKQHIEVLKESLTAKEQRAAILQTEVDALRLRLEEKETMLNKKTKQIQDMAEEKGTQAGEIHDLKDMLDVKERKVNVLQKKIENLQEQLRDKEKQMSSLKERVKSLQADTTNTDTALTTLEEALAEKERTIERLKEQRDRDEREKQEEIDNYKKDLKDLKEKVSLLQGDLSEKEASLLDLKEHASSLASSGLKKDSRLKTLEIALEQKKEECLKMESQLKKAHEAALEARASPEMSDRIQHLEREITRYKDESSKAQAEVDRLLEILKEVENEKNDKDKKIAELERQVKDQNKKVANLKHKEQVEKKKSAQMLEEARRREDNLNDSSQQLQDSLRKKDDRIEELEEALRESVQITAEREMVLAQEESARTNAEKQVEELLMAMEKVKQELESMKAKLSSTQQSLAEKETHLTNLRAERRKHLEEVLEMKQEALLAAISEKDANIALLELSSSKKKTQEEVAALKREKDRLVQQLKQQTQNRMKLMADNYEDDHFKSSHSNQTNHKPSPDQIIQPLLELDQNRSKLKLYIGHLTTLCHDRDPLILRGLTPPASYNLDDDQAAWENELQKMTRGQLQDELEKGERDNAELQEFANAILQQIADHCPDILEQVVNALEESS
Chain of UniProt Q3MII6 (Q3MII6 whole entry): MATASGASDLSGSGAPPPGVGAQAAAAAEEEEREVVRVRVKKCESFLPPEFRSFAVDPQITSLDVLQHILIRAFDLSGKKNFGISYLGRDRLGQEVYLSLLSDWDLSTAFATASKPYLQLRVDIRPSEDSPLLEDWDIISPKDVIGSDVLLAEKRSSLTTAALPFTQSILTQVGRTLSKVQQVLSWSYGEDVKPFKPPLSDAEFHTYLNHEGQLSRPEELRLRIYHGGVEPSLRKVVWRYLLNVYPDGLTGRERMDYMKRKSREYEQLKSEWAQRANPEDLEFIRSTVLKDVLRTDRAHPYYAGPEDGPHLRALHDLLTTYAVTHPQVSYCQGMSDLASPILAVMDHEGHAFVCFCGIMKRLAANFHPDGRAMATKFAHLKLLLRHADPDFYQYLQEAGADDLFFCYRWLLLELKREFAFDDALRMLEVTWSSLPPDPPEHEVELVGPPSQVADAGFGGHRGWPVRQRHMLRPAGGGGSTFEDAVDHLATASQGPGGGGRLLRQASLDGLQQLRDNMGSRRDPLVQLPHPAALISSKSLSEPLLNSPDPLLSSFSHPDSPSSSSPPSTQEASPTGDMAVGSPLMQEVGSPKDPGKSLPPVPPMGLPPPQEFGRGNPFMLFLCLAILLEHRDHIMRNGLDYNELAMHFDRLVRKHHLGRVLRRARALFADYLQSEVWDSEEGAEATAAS
Chain of UniProt Q8N183 (Q8N183 whole entry): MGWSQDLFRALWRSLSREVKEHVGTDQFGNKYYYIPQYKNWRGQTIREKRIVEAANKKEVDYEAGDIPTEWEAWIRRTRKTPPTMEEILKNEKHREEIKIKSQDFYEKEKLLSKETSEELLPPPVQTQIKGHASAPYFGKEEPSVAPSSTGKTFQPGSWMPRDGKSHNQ
Chain of UniProt Q13601 (Q13601 whole entry): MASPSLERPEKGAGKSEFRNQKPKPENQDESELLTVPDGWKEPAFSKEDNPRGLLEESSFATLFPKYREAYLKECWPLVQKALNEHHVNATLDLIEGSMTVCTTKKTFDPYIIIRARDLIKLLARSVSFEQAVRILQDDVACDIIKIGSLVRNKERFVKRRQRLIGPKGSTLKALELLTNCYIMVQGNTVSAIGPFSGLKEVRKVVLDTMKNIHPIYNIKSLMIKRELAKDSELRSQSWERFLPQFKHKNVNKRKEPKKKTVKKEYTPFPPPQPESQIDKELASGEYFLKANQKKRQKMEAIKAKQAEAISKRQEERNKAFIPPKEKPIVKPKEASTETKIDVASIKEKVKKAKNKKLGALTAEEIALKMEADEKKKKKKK
Chain of UniProt Q8IY47 (Q8IY47 whole entry): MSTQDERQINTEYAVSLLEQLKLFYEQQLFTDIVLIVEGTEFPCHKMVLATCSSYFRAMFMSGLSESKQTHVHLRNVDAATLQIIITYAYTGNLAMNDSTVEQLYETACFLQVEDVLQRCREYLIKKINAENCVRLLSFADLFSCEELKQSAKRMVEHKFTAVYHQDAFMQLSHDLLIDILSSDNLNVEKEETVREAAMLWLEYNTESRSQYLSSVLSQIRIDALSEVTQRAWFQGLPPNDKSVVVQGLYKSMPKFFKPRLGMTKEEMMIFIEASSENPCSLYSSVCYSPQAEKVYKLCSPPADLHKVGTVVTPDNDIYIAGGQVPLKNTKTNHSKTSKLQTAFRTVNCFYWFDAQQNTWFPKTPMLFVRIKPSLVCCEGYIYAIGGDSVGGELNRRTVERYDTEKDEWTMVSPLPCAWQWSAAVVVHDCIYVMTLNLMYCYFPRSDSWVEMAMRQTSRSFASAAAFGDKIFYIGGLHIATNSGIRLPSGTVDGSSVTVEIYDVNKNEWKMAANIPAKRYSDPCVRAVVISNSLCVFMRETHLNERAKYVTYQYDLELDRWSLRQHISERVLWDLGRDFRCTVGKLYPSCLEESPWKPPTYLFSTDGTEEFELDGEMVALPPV
Chain of UniProt Q8WUY8 (Q8WUY8 whole entry, one chain of several): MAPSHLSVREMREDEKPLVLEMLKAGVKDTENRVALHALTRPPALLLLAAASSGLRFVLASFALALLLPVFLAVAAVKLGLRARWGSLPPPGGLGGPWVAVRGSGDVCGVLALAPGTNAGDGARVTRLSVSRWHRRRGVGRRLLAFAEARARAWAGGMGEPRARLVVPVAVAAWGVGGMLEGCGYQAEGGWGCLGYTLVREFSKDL
Chain of UniProt Q2KHT3 (Q2KHT3 whole entry): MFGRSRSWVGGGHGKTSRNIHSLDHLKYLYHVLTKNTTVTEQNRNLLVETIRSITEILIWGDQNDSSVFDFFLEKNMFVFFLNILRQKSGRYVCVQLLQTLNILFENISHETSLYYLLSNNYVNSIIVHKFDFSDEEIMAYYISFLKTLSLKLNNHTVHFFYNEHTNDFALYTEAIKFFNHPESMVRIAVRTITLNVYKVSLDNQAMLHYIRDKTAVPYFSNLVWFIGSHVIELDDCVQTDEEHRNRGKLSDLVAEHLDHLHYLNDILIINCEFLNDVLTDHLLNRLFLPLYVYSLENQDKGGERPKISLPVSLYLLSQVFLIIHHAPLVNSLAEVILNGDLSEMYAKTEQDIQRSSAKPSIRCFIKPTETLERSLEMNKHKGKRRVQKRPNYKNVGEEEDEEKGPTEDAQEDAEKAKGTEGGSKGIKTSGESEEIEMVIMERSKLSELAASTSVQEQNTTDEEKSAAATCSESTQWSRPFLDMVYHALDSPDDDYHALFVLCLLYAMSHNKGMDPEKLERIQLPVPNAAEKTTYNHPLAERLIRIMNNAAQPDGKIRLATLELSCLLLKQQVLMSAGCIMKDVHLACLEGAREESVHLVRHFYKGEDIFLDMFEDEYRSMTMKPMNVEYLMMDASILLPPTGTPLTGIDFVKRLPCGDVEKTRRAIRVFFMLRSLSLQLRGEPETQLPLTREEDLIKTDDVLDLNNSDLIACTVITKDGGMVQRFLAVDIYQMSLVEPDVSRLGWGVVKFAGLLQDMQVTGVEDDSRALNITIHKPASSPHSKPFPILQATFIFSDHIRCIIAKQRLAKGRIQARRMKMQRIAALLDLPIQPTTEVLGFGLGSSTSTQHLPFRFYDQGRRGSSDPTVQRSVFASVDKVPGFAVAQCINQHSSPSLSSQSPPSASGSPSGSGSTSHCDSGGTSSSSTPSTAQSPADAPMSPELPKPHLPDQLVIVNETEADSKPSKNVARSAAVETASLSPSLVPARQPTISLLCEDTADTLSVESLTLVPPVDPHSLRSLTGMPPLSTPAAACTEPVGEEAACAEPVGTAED

For the target UniProt Q8NCU8-2, the NP40-soluble protein abundance turned out to be 0.876 ± 0.17 (concentration: 1mM); 0.822 ± 0.086 (concentration: 2mM); 0.826 ± 0.14 (concentration: 4mM); 0.769 ± 0.068 (concentration: 6mM); 0.883 ± 0.12 (concentration: 8mM); 0.752 ± 0.038 (concentration: 10mM).

On to PDCD7 (UniProt Q8N8D1), for which the NP40-soluble protein abundance is 1.22 ± 0.14 (concentration: 1mM); 1.24 ± 0.058 (concentration: 2mM); 1.48 ± 0.099 (concentration: 4mM); 1.48 ± 0.024 (concentration: 6mM); 1.49 ± 0.13 (concentration: 8mM); 1.76 ± 0.16 (concentration: 10mM).

Consider UniProt Q6NW34|Q6NW34-2, for which the NP40-soluble protein abundance was 0.863 ± 0.078 (concentration: 1mM); 0.831 ± 0.11 (concentration: 2mM); 0.792 ± 0.15 (concentration: 4mM); 0.892 ± 0.11 (concentration: 6mM); 0.84 ± 0.14 (concentration: 8mM); 0.785 ± 0.21 (concentration: 10mM).

Consider UniProt Q8IUD2|X6RLX0, for which the NP40-soluble protein abundance was 0.979 ± 0.037 (concentration: 1mM); 0.985 ± 0.025 (concentration: 2mM); 0.997 ± 0.025 (concentration: 4mM); 1.01 ± 0.014 (concentration: 6mM); 0.988 ± 0.027 (concentration: 8mM); 0.997 ± 0.025 (concentration: 10mM).

In the case of CIRBP (UniProt Q14011), the NP40-soluble protein abundance is, setting by setting: (concentration: 1mM) 0.999 ± 0.062; (concentration: 2mM) 1.02 ± 0.029; (concentration: 4mM) 1.04 ± 0.033; (concentration: 6mM) 1.1 ± 0.061; (concentration: 8mM) 1.09 ± 0.051; (concentration: 10mM) 1.1 ± 0.025.

Regarding KRR1 (UniProt Q13601), the NP40-soluble protein abundance reads like this: (concentration: 1mM) 1.12 ± 0.012; (concentration: 2mM) 1.16 ± 0.043; (concentration: 4mM) 1.23 ± 0.066; (concentration: 6mM) 1.27 ± 0.047; (concentration: 8mM) 1.29 ± 0.026; (concentration: 10mM) 1.42 ± 0.033.

Consider UniProt Q2KHT3|Q2KHT3-2, for which the NP40-soluble protein abundance was 1.04 ± 0.045 (concentration: 1mM); 0.967 ± 0.1 (concentration: 2mM); 0.963 ± 0.11 (concentration: 4mM); 0.999 ± 0.093 (concentration: 6mM); 1.04 ± 0.15 (concentration: 8mM); 1.02 ± 0.17 (concentration: 10mM).

For the target UniProt Q08170, the NP40-soluble protein abundance is 1.58 ± 0.12 (concentration: 1mM); 1.68 ± 0.08 (concentration: 2mM); 1.66 ± 0.095 (concentration: 4mM); 1.81 ± 0.058 (concentration: 6mM); 1.68 ± 0.052 (concentration: 8mM); 1.64 ± 0.073 (concentration: 10mM).

For the target KBTBD2 (UniProt Q8IY47), the NP40-soluble protein abundance (concentration: 1mM) stood at 1.14 ± 0.13; the NP40-soluble protein abundance (concentration: 2mM) amounted to 1.11 ± 0.027; the NP40-soluble protein abundance (concentration: 4mM) was found to be 1.15 ± 0.07; the NP40-soluble protein abundance (concentration: 6mM) stood at 1.05 ± 0.044; the NP40-soluble protein abundance (concentration: 8mM) came out at 1.16 ± 0.13; the NP40-soluble protein abundance (concentration: 10mM) is 1.08 ± 0.026.

In the case of UniProt Q8TED0|H0Y8P4|Q8TED0-3, the NP40-soluble protein abundance worked out at 1.18 ± 0.18 (concentration: 1mM); 1.22 ± 0.11 (concentration: 2mM); 1.32 ± 0.18 (concentration: 4mM); 1.43 ± 0.28 (concentration: 6mM); 1.5 ± 0.24 (concentration: 8mM); 1.77 ± 0.41 (concentration: 10mM).

Regarding UniProt Q13795|Q13795-3, the NP40-soluble protein abundance runs as follows: (concentration: 1mM) 0.95 ± 0.024; (concentration: 2mM) 0.961 ± 0.015; (concentration: 4mM) 0.932 ± 0.025; (concentration: 6mM) 0.962 ± 0.046; (concentration: 8mM) 0.9416 ± 0.0073; (concentration: 10mM) 0.945 ± 0.039.

As for NDUFAF2 (UniProt Q8N183), the NP40-soluble protein abundance runs as follows: (concentration: 1mM) 0.927 ± 0.11; (concentration: 2mM) 0.916 ± 0.046; (concentration: 4mM) 0.934 ± 0.093; (concentration: 6mM) 0.906 ± 0.046; (concentration: 8mM) 0.959 ± 0.062; (concentration: 10mM) 0.848 ± 0.12.

As to UniProt Q8WUY8|M0R1E3, the NP40-soluble protein abundance by setting is: (concentration: 1mM) 1.02 ± 0.085; (concentration: 2mM) 1.049 ± 0.0036; (concentration: 4mM) 1.13 ± 0.032; (concentration: 6mM) 0.966 ± 0.052; (concentration: 8mM) 1.03 ± 0.067; (concentration: 10mM) 1.08 ± 0.013.

With TBC1D25 (UniProt Q3MII6), the NP40-soluble protein abundance (concentration: 1mM) came out at 0.982 ± 0.059; the NP40-soluble protein abundance (concentration: 2mM) was determined as 1.04 ± 0.11; the NP40-soluble protein abundance (concentration: 4mM) was 1.05 ± 0.16; the NP40-soluble protein abundance (concentration: 6mM) is 0.962 ± 0.095; the NP40-soluble protein abundance (concentration: 8mM) came out at 1.01 ± 0.14; the NP40-soluble protein abundance (concentration: 10mM) was 1 ± 0.15.

In the case of Q5QPA5|Q9NVS2|Q9NVS2-2 (UniProt Q9NVS2), the NP40-soluble protein abundance was 1.07 ± 0.12 (concentration: 1mM); 0.926 ± 0.14 (concentration: 2mM); 0.879 ± 0.17 (concentration: 4mM); 0.946 ± 0.39 (concentration: 6mM); 0.887 ± 0.24 (concentration: 8mM); 0.818 ± 0.2 (concentration: 10mM).
